Assay results published in PubChem BioAssay (NCATS).
Inconclusive results are not listed. Active and inactive are the calls of the source. Calls come from the whole dose curve; as a rule, active = well fitted cell-killing curve with a large enough effect; inconclusive = small, poorly fitted or top-dose-only effect; inactive = no such curve, though single readings can be large or run the other way.

Assay: qHTS of pediatric cancer cell lines to identify multiple opportunities for drug repurposing: Primary screen for LAN-5 cells (AID 1347100)
Conditions: LAN-5 neuroblastoma viability, CellTiter-Glo luminescence, 48 h; series mostly up to 46 µM
From the text: Drug repurposing or repositioning has been offered as a strategy for drug development in oncology programs. This approach has special potential for childhood cancers and other rare or orphan diseases, where the expected return on new drug development has been a disincentive to pharmaceuticals.
In this project we exploit the poly-pharmacology of drugs to discover new indications via phenotypic screening of a panel of 19 well-characterized cell lines derived from solid tumors seen in children and adolescents. The goal is to identify approved drugs with previously unrecognized anticancer properties that has the potential to reveal new mechanisms and biological processes involved in carcinogenesis or drug resistance. We employed a titration-based paradigm (quantitative high-throughput screening or qHTS), where all compounds were tested at multiple concentrations for their effect on cell viability. Concentration-response curves (CRCs) were derived directly from the primary screen, and both potency and efficacy values were used to identify compounds with robust bioactivity profiles. We screened the NIH Chemical Genomics Center (NCGC) Pharmaceutical Collection (NPC) and Mechanism Interrogation Plate (MIPE) small molecule collections of approved and investigational compounds against these cell lines; and measured metabolically active cells after 48 hours of compound treatment as a proxy for cell viability.
Assay Submitter: Nathalia J. Martinez, National Center for Advancing Translational Sciences, National Institutes of Health, Rockville, MD, USA; email: natalia.martinez@nih.gov
[1] Shen, M et al. Quantitative high-throughput phenotypic screening of pediatric cancer cell lines identifies multiple opportunities for drug repurposing. Oncotarget 2017 Dec 19;9(4):4758-4772. PMID 29435139.
The cells were obtained from University of North Carolina (UNC), Pediatric Preclinical Testing Program (PPT), and Coriell Institute (CI).
qHTS cell viability assay:
Cells were assayed in growth media at a density of 500-1,000 cells/well. Five microliters of cells were dispensed into 1,536-well, white, solid-bottom, TC-treated plates (Greiner Bio One) using a multidrop dispenser and incubated at 37 degrees C, 5% CO2, under a humidified atmosphere for 5 hours. Twenty-three nanoliters of compounds and controls (neutral control DMSO or positive control bortezomib at final concentration of 2.3 µM) were subsequently transferred by Kalypsys pintool. For primary screens, the MIPE collection was tested at 11-point dilutions (final concentrations range from 0.78 nM to 46 µM) and the NPC collection at 8-point dilutions (final concentrations range from 0.59 nM to 46 µM). Compounds tested in follow-up screens were assayed at 11-point dilutions. Cells were incubated for 48 hours, followed by addition of 3 µL of CellTiter-Glo (Promega). After a 15 min incubation at room temperature, samples were analyzed for luminescence intensity using a ViewLux High-throughput CCD imager equipped with clear filters.
Potency is the fitted concentration of half-maximal effect.

Row | Structure (SMILES) | Potency | activity change, negative = cytotoxic
1 | O=C(Cc1ccc(-c2ccc(OCCN3CCOCC3)cc2)cn1)NCc1ccccc1 | 9.3 nM (active) | –
2 | C=C1C(=CC=C2CCCC3(C)[C@@H]([C@H](C)C=CC=CC(O)(CC)CC)CC[C@@H]23)C[C@@H](O)C[C@@H]1O (stereo not given in full) | 14800 nM (active) | –
3 | C=CC(=O)Nc1cccc(Oc2nc(Nc3ccc(N4CCN(C)CC4)cc3OC)ncc2Cl)c1 | 1050 nM (active) | –
4 | CC[C@@H]1C(=O)N(C)c2cnc(Nc3ccc(C(=O)NC4CCC(N5CCN(CC6CC6)CC5)CC4)cc3OC)nc2N1C(C)C (stereo not given in full) | 52.6 nM (active) | –
5 | CS(=O)(=O)N1CCN(Cc2cc3nc(-c4cccc5[nH]ncc45)nc(N4CCOCC4)c3s2)CC1 | 1050 nM (active) | –
6 | COCCOc1ccc2c(c1)ncn2-c1ccc2cccc(N3CCC(N)CC3)c2n1 | 9350 nM (active) | –
7 | CC(C)C[C@H](NC(=O)CNC(=O)c1cc(Cl)ccc1Cl)B(O)O | 132 nM (active) | –
8 | Cc1ccc(S(=O)(=O)Nc2cc(Cl)ccc2C(=O)Nc2nc(-c3ccccc3)cs2)cc1 | 9350 nM (active) | –
9 | COc1ccc(C=Cc2cc(OC)c(OC)c(OC)c2)cc1O | 1 nM (active) | –
10 | O=C(CCCCCCNC(=O)c1cnc(N(c2ccccc2)c2ccccc2)nc1)NO | 4690 nM (active) | –
11 | CC1=C(CO)C(=O)O[C@@H]([C@@H](C)[C@H]2CC[C@H]3[C@@H]4C[C@H]5O[C@]56[C@@H](O)C=CC(=O)[C@]6(C)[C@@H]4CC[C@]23C)C1 | 187 nM (active) | –
12 | CC(C)[C@H](C(=O)Nc1ccc(C(=O)NO)cc1)c1ccccc1 | 526 nM (active) | –
13 | O=C(Nc1cc(C(F)(F)F)cc(C(F)(F)F)c1)c1cc(Cl)ccc1O | 332 nM (active) | –
14 | Cc1nc2cnc3ccc(C#Cc4cccnc4)cc3c2n1-c1ccc(C(C)(C)C#N)cc1 | 5900 nM (active) | –
15 | C=CCn1c(=O)c2cnc(Nc3ccc(N4CCN(C)CC4)cc3)nc2n1-c1cccc(C(C)(C)O)n1 | 469 nM (active) | –
16 | CCCCCN(CCC12CC3CC(CC(C3)C1)C2)C(=O)NCCCc1ccncc1 | 16600 nM (active) | –
17 | OCc1ccc(-c2ccc(-c3ccc(CO)s3)o2)s1 | inactive | –
18 | NC(=O)Nc1cc(-c2cccc(F)c2)sc1C(=O)N[C@H]1CCCNC1 | 469 nM (active) | –
19 | CC(O)C1C(=O)N2C(C(=O)O)=C(SC3CNC(C(=O)N(C)C)C3)C(C)C12 (stereo not given) | inactive | –
20 | COc1cc(-c2nn(C3CCC(N4CCN(C(C)=O)CC4)CC3)c3ncnc(N)c23)ccc1NC(=O)c1cc2ccccc2n1C (stereo not given) | 332 nM (active) | –

Row | Structure (SMILES) | Potency | activity change, negative = cytotoxic
21 | CC1(C)CC(=O)c2c(C(F)(F)F)nn(-c3ccc(C(N)=O)c(NC4CCC(OC(=O)CN)CC4)c3)c2C1 (stereo not given) | 187 nM (active) | –
22 | CC(C)c1cc(-c2n[nH]c(=O)n2-c2ccc3c(ccn3C)c2)c(O)cc1O | 66.2 nM (active) | –
23 | Cn1c(=O)n(-c2ccc(C(C)(C)C#N)cc2)c2c3cc(-c4cnc5ccccc5c4)ccc3ncc21 | 1660 nM (active) | –
24 | CNc1nccc(-c2cccnc2Oc2cc(C(=O)Nc3cccc(C(F)(F)F)c3)ccc2C)n1 | 16600 nM (active) | –
25 | Cc1ccc(-c2ncn(-c3ccc(Nc4nccc(-c5cccc(N6CCOCC6)c5)n4)cc3)n2)cn1 | 66.2 nM (active) | –
26 | COc1ccc(CC2c3cc(OC)c(OC)cc3CC[N+]2(C)CCC(=O)OCCCCCOC(=O)CC[N+]2(C)CCc3cc(OC)c(OC)cc3C2Cc2ccc(OC)c(OC)c2)cc1OC (stereo not given) | – | 2.36% [at 9.22 µM] (inactive)
27 | CC1(C)OC2=C(C(=O)c3ccccc3C2=O)[C@H](NCc2ccccc2)[C@H]1O | 5260 nM (active) | –
28 | C[C@H]1C[C@@H]2[C@@H]([C@@H](O)C[C@@]3(C)[C@H]2CC[C@]3(O)C(=O)CO)[C@@]2(C)C=CC(=O)C=C12 | inactive | –
29 | CN(C)Cc1c(C(=O)NCCOc2ccc(C(=O)NO)cc2)oc2ccccc12 | 469 nM (active) | –
30 | O=C(O)CO.[NH2-].[NH2-].[Pt+2] | inactive | –
31 | Cc1cc(Nc2cc(N3CCN(C)CC3)nc(Sc3ccc(NC(=O)C4CC4)cc3)n2)n[nH]1 | 105 nM (active) | –
32 | COc1ccc(CC2SC(=O)NC2=O)cc1C(=O)NCc1ccc(C(F)(F)F)cc1 (stereo not given) | inactive | –
33 | CN1c2cc(O)c(N=NC(N)=O)cc2CC1S(=O)(=O)O (stereo not given) | inactive | –
34 | COc1cc2nccc(Oc3ccc(NC(=O)C4(C(=O)Nc5ccc(F)cc5)CC4)cc3)c2cc1OC | 1480 nM (active) | –
35 | Nc1nc(-c2nn(Cc3ccccc3F)c3ncccc23)nc(N)c1N1CCOCC1 | inactive | –
36 | Clc1ccc2ncc(-c3cccc(NC4CNC4)n3)n2c1 | 16600 nM (active) | –
37 | COc1ccc(OC)c(-c2nnc3ccc(-c4ccc(OC)c(O[C@@H]5CCOC5)c4)nn23)c1 | 26400 nM (active) | –
38 | CN(C)CC(C)(C)CNc1nn2c(-c3ccccc3)nnc2cc1C1CCC1 | 418 nM (active) | –
39 | CN1CCN(c2ccc3nc(-c4c(N)c5c(F)cccc5[nH]c4=O)[nH]c3c2)CC1 | 4690 nM (active) | –
40 | CC(=O)c1c(C)c2cnc(Nc3ccc(N4CCNCC4)cn3)nc2n(C2CCCC2)c1=O | 18700 nM (active) | –
